Test results published in PubChem BioAssay (NCATS).
Results filed as inconclusive are left out. Entries that show only a call come without a potency. Active and inactive are the calls of the source. Calls follow the shape of the dose curve; as a rule, active = well fitted inhibition curve with a large enough effect; inconclusive = small, poorly fitted or top-dose-only effect; inactive = no such curve, though single readings can be large or run the other way.

The compounds below were run against Retinaldehyde dehydrogenase 3 (Homo sapiens) (UniProt P47895) (assay: qHTS for Inhibitors of the Aldehyde Dehydrogenase Family (ALDH1A3) Primary screen (AID 2061315)). Conditions: ALDH inhibition qHTS; series mostly up to 56 µM.

SMILES | Potency | activity change, negative = inhibition
Cc1ccc(-c2cc(C(F)(F)F)nn2-c2ccc(S(N)(=O)=O)cc2)cc1 | inactive | –
CC(C)(C)OC(=O)N1CCN(c2cnc(NCc3ccc(-c4ccc(C#N)cc4)o3)nc2)CC1 | inactive | –
CCN(CC)CCCC(C)Nc1ccnc2cc(Cl)ccc12 (stereo unspecified) | – | 6.44% [at 11.2 µM] (inactive)
CCN(CC)CCNC(=O)c1ccc(N)cc1 | inactive | –
CC(C)c1c(C(=O)Nc2ccccc2)c(-c2ccccc2)c(-c2ccc(F)cc2)n1CC[C@@H](O)C[C@@H](O)CC(=O)O | inactive | –
CC(=O)O[C@]1(C(C)=O)CC[C@H]2[C@@H]3C=C(Cl)C4=CC(=O)[C@@H]5C[C@@H]5[C@]4(C)[C@H]3CC[C@@]21C | inactive | –
CC(C)(C)OC(=O)N1CCC(c2ccc(NCc3ccc(-c4ccc(C#N)cc4)o3)cc2)CC1 | inactive | –
CC(C)(C)OC(=O)N1CCN(c2ccc(NCc3ccc(-c4ccc(C#N)cc4)o3)nc2)CC1 | inactive | –
Clc1ccc2c(c1)C(N1CCNCC1)=Nc1ccccc1O2 | inactive | –
CC(C)(C)OC(=O)N1CCN(c2cnc(NCc3ccc(-c4ccc(C#N)cc4)o3)cn2)CC1 | inactive | –
CC(C)(C)OC(=O)N1CCN(c2ccc(NCc3ccc(-c4ccc(C#N)cc4)o3)cn2)CC1 | inactive | –

These compounds were tested against Aldehyde dehydrogenase 1A1 (Homo sapiens) (UniProt P00352) (assay: qHTS for Inhibitors of the Aldehyde Dehydrogenase Family (ALDH1A1) Confirmatory screens (AID 2061316; also: nearly all actives have a fitted effect of over 65% in size; also: potency is read from the fitted curve at half-maximal effect)). Conditions: ALDH inhibition qHTS; series mostly up to 47.3 µM.

SMILES | Potency
O=C(O)/C=C/c1ccc(O)c(O)c1 | inactive
CC(C)(C)OC(=O)N1CCN(c2cnc(NCc3ccc(-c4ccc(C#N)cc4)o3)nc2)CC1 | 10.1 µM (active)
CCN(CC)CCNC(=O)c1ccc(N)cc1 | inactive
CC(C)NCC(O)c1ccc(O)c(O)c1 (stereo unspecified) | inactive
CC(C)(C)OC(=O)N1CCC(c2ccc(NCc3ccc(-c4ccc(C#N)cc4)o3)cc2)CC1 | 12.7 µM (active)
Cc1ccc(S(=O)(=O)NC(=O)NN2CCCCCC2)cc1 | inactive
CC(C)(C)OC(=O)N1CCN(c2ccc(NCc3ccc(-c4ccc(C#N)cc4)o3)nc2)CC1 | 7.12 µM (active)
CC(C)(C)OC(=O)N1CCN(c2cnc(NCc3ccc(-c4ccc(C#N)cc4)o3)cn2)CC1 | 4.49 µM (active)
O=C(O)CN(CCOCCOCCN(CC(=O)O)CC(=O)O)CC(=O)O | inactive
CC(C)(C)OC(=O)N1CCN(c2ccc(NCc3ccc(-c4ccc(C#N)cc4)o3)cn2)CC1 | 2.25 µM (active)
